From PubChem BioAssay AID449750 (Broad Institute, 2010)
The campaign covered roughly 2,100 compounds. About 1,400 (67%) were called active. The rule behind the calls is not given here. The set was probably picked from earlier hits. The list shows a part of the results. Measured potencies and affinities stand elsewhere.

test: non-covalent RecA intein splicing inhibitors, dose response, biochemical, cell-free, fluorescence, secondary screen (AID 449750); settings: series mostly up to 38 µM

SMILES | outcome
COCCn1c(N)c(C(=O)NCc2cccs2)c2nc3ccccc3nc21 | inactive
CC1=NN(Cc2ccccc2)C(=O)/C1=C\c1ccc(N(C)C)cc1 | inactive
Cc1ccccc1NC1=C/C(=N\S(=O)(=O)c2cccs2)c2ccccc2C1=O | inactive
Oc1ccc(N=Cc2ccc(-c3cccs3)s2)cc1 | inactive
